Hits are enriched below; roughly 10% of the tested compounds scored in any of these assays.
GLS inhibitor: inhibitors of human glutaminase (GLS) | GLS enzymatic activity, qHTS titration | Potency, µM (top dose mostly 45.5 µM), for the others: at the top dose activity change, negative = inhibition, actives largely listed as inhibitors | hit rate 0.21% among 410,000 | AID 624170; also: % is scaled to controls: 0 for no effect and ±100 for the full control effect
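hKGA in 45 mM KH2PO4 (pH 8.2), 0.02% Tween-20 with compound, then 1mM L-Glutamine (stock as added) plus glutamate oxidase/HRP/Amplex red coupling mix. Fluorescence read initially and after 30 min at RT; signal change reflects glutamate formation.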
G9a block: blocks human histone lysine methyltransferase G9a; AID 504332; Q96KQ7; hit rate 8.8% among 350,000; Potency, µM (top dose mostly 102 µM), for inactives: top-dose activity, negative = inhibition, actives largely listed as inhibitors; G9a H3K9 monomethylation, AlphaScreen, 2 h; also: % is scaled to controls: 0 for no effect and ±100 for the full control effect; nearly all actives have a fitted effect of over 75% in size
Target sequence (Q96KQ7 913-1193 limits assumed): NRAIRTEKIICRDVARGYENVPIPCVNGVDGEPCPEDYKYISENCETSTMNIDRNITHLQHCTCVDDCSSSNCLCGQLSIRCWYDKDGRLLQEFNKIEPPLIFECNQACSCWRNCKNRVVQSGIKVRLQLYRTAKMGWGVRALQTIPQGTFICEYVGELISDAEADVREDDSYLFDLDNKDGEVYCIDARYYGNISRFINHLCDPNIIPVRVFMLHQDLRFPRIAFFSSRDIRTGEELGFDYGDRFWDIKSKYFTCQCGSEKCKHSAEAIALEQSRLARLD
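Compounds were preincubated with 20 nM G9a for 15 min, after which biotinylated H3K9 peptide (500 nM) and SAM (20 uM) started a 2 h room-temperature reaction. Monomethylated product was quantified by antibody-based AlphaScreen chemiluminescence.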
BAZ2B inh: blocks human BAZ2B. hit rate 4.4% among 360,000. AlphaScreen BAZ2B-H3K14Ac peptide displacement. Potency, µM (titrated, usually from 114 µM), for the others: at the top dose activity change, negative = inhibition, most hits filed as inhibitors. AID 504333. Q9UIF8; also: % is scaled to controls: 0 for no effect and ±100 for the full control effect; nearly all actives have a fitted effect of over 60% in size
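Multi-concentration screen (max 110 uM) measuring displacement of acetylated histone H3 peptide from BAZ2B by AlphaScreen, using 50 nM protein, 50 nM peptide and 10 ug/mL streptavidin donor plus Ni-chelate acceptor beads.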
JMJD2A Tudor inh: blocks the human JMJD2A Tudor domain; Potency, µM (highest dose often 114 µM), for inactives: top-dose activity change, negative = inhibition, usual class: inhibitors; hit rate 4.4% among 390,000; O75164; AlphaScreen JMJD2A-Tudor / H3K4me3 peptide binding; also: % is scaled to controls: 0 for no effect and ±100 for the full control effect; nearly all actives have a fitted effect of over 50% in size
HP1b chromo inh: inhibitors of HP1-beta chromodomain binding to methylated histone tails. Potency, µM (doses to about 114 µM), for inactives: top-dose activity change, negative = inhibition, usual class: inhibitors. AID 540317. AlphaScreen HP1-beta / biotin-H3K9me3 peptide binding. hit rate 0.56% among 390,000. P83916; also: nearly all actives have a fitted effect of over 70% in size
Target sequence (P83916 whole entry, looked up): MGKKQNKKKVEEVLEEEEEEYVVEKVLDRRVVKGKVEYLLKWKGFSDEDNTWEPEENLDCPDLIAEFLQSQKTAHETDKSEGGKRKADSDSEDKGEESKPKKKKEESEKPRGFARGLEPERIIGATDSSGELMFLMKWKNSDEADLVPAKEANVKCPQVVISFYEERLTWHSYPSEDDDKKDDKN
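HP1-beta protein (50 nM final) preincubated 30 min at room temperature with biotinylated H3(1-18)K9me3 peptide (50 nM) in PBS pH 7.4, 0.01% Tween-20, then compound added for 30 min. AlphaScreen streptavidin donor/nickel chelate acceptor beads (10 ug/mL final), 30 min dark, luminescence read.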
Starred values were filed as active, the others as inactive; ? = inconclusive; / = not tested or not shown; ! = a repeat was not active; [ ] = another dose, or the depositor's remark. Calls follow the shape of the dose curve; as a rule, active = well fitted curve in the direction sought with a large enough effect; inconclusive = small, poorly fitted or top-dose-only effect, or another doubt; inactive = no such curve, though single readings can be large; an effect the other way counts as inactive or inconclusive. Potency is read from the fitted curve at half-maximal effect.

SMILES	GLS inhibitor	G9a block	BAZ2B inh	JMJD2A Tudor inh	HP1b chromo inh
CCn1ncc(-c2ccnc3cc(C(=O)O)nn23)c1C	3.16µM*	?	31.6µM*	25.1µM*	14.5%
OC1(c2ccc(Cl)cc2)CCN(Cc2c[nH]c3ccccc23)CC1	9.4%	29.6%[59 µM]	/	-33.8%	-16.4%
NC(N)=NN=C(/C=C/c1ccc([N+](=O)[O-])o1)/C=C/c1ccc([N+](=O)[O-])o1	-4.2%	?	/	/	/
NC(CCCP(=O)(O)O)C(=O)O (centres undefined)	/	0.4%[59 µM]	/	/	/
O=C(Nc1ccccc1)N1CCC2(CC1)CCN(C(=O)Oc1ccccc1)CC2	/	-12.7%[12.7 µM]	/	/	/
Cc1ccccc1Nc1c(-c2ccc(Br)cc2O)nc2sccn12	5.3%	?	22.4µM*	?	1.7%
CCOc1ccc(Nc2c(S(=O)(=O)c3ccc(C)cc3)cnc3ccc(F)cc23)cc1	-10.7%	10µM*	-37.3%	-30.5%	4.9%
COc1ccc(-n2nnnc2C(c2cccs2)N2CCC3(CC2)C(=O)NCN3c2ccccc2)cc1 (centres undefined)	18.7%	/	/	/	/
Cc1cccc(CN2CCc3nc(N4CCN(c5ccccn5)CC4)ncc3C2)c1	-5.1%	?	50.1µM*	79.4µM*	6.1%
CSc1ncc(/C=C2/C(=O)NC(=O)N(C3CCCCC3)C2=O)cn1	?	?	?	?	-19.8%
O=C1C2CCCN2C(c2cccnc2)N1c1ccc(Cl)cc1 (centres undefined)	1.9%	-25.2%	8.3%	-14.4%	40.7%
CCn1ccnc1CN1CCCC(C(=O)c2cc(F)ccc2OC)C1 (centres undefined)	5.5%	7.08µM*	-38.6%	-20.8%	-10.8%
Clc1cccc(CNCCc2c[nH]c3ccccc23)c1	12.0%	10.9%[2.33 µM]	50.1µM*	7.08µM*	?
COc1cc2c(cc1/C=C/[N+](=O)[O-])OCO2	1.7%	?	-29.9%	-22.8%	44.4%
C=CCN1C(=O)/C(=C/c2ccc(Br)s2)C(=O)NC1=S	-8.2%	3.16µM*	56.2µM*	44.7µM*	-13.4%
Cn1cccc1/C=C1\C(=O)NC(=O)N(Cc2ccco2)C1=O	?	?	56.2µM*	56.2µM*	44.7µM*
CCC(=O)Nc1ccccc1	4.6%	8.4%[12.7 µM]	4.8%	-19.7%	15.7%
NC(CP(=O)(O)O)C(=O)O (centres undefined)	/	26.7µM*!	/	/	/
O=P(O)(O)c1ccccc1OCCOCCOCCOCCOc1ccccc1P(=O)(O)O	4.1%	10µM*	-34.1%	-8.3%	47.2%
NC(=O)C[N+]1(CC#CC(O)(c2ccccc2)c2ccccc2)CCCC1	0.8%	35.5µM*	-3.1%	31.6µM*	21.6%
N#C/C(=C\c1ccc(O)c(O)c1)C(=O)NCCCNC(=O)/C(C#N)=C/c1ccc(O)c(O)c1	/	1.68µM*	/	/	/
CC[C@@H](CO)NC(=O)[C@@H]1C=C2c3cccc4c3c(cn4C)C[C@H]2N(C)C1	29.5%	6.31µM*!	?	-22.8%	21.9%
CCC1C2CC3C4N(C)c5ccccc5[C@]45CC(C2C5O)N3C1O (some centres undefined)	/	-3.2%[2.33 µM]	/	/	/
O=C1C=CC(=O)C(Cl)=C1	/	0.708µM*	/	/	/
COC(=O)C1=C(C)NC(C)=C(C(=O)OC)C1c1ccccc1[N+](=O)[O-]	28.3%	2.99µM*	39.8µM*	?	?
SMILES	GLS inhibitor	G9a block	BAZ2B inh	JMJD2A Tudor inh	HP1b chromo inh
Cc1nnc2n1-c1sc(CCC(=O)N3CCOCC3)cc1C(c1ccccc1Cl)=NC2	-11.2%	/	/	/	/
O=C1NC(=S)N(C2CC2)C(=O)/C1=C/c1ccc2c(c1)CCN2CCCCl	-2.9%	11.2µM*	31.6µM*	44.7µM*	?
Oc1ccc2[nH]cc(CCCCN3CC=C(c4ccccc4)CC3)c2c1	15.1%	?	/	/	/
COc1cc(CC(C)N)cc2c1OCO2 (centres undefined)	2.4%[99.4 µM]	/	/	/	/
Cc1ccc(-n2ncc(C(=O)N3CCN(c4ccc(Cl)cc4)CC3)c2C2CCN(C(=O)OC(C)(C)C)CC2)c(C)c1	10.5%	?	-21.8%[57.1 µM]	?	-2.6%
Oc1cc2c(cc1O)[C@H]1c3ccccc3CNC1CC2 (some centres undefined)	/	0.501µM*	/	/	/
O=C(O)CC1OCC=C2CN3CCC45C6=CC(=O)C(=O)C([N+](=O)[O-])=C6NC4C1C2CC35 (centres undefined)	-13.9%	/	?	2.51µM*!	54.6%
CCC(CC)NC1CCCCC1OC (centres undefined)	60.4%	?	?	50.1µM*	18.6%
O=c1oc(Cl)c(Cl)c2ccccc12	27.8%	6.7µM*	?	?	-10.6%
COc1ccc(CCNC(C)CCc2ccc(OC)cc2)cc1 (centres undefined)	2.0%	?	?	0.0%	9.4%
O=[N+]([O-])/C=C/c1ccc2c(c1)OCO2	/	2.12µM*	/	/	/
CN1CCC[C@H]1c1cccnc1	-3.4%	14.1µM*!	-5.2%	?	24.0%
Cc1cccc(N2C(=O)/C(=C/c3ccc(CN(CCC#N)S(C)(=O)=O)o3)C(=O)NC2=S)c1	?	?	50.1µM*	50.1µM*	?
Cc1ccc(CN(C)CCc2ccccn2)cc1	-1.7%	12.6µM*	?	3.16µM*	?
C[C@]12CCC3C(CC[C@]4(O)CC(O)CC[C@@]34C=O)[C@]1(O)CCC2C1=CC(=O)OC1 (some centres undefined)	/	-34.2%[2.33 µM]	/	/	/
O=C(Nc1ccc(Cl)c(C(F)(F)F)c1)NC1CC2CCCC(C1)N2Cc1ccccc1 (centres undefined)	-2.6%	-8.5%[59 µM]	-26.4%	-8.2%	42.8%

Screening data from PubChem BioAssay.
